# According to PubChem BioAssay (Tox21):
# Values without a mark were called inactive. Results filed as inconclusive are left out. Entries that show only a call come without a potency. Activity calls are given as the source filed them. Unless noted, calls follow the shape of the dose curve; as a rule, active = well fitted curve in the direction sought with a large enough effect in the repeat runs; inconclusive = weak or mixed curves; inactive = no such curve, though single readings can be large; an effect the other way counts as inactive or inconclusive.
# Experiments:
# [1] = qHTS assay to identify small molecule agonists of the sonic hedgehog signaling (Shh) pathway (AID 1259368; calls by dose curve;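 also: NIH/3T3-derived 3T3Gli1-Luc cells carrying a stable Gli1-driven firefly luciferase reporter; series mostly up to about 92 µM; nearly all actives have a fitted effect of over 15% in size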)
# Summary of the method: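 Stable NIH/3T3 Gli1-Luc reporter clone; 24 hr cpd exposure after a 4 hr settling period; luminescence endpoint.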
# [2] = target: Estrogen receptor beta (Homo sapiens) (UniProt Q92731); test: qHTS assay to identify small molecule agonists of the estrogen receptor beta (ER-beta) signaling pathway (AID 1259377; active = well fitted activation curve with a large enough effect in the signal ratio in the repeat runs, not every such curve was filed as active; the % refers to the signal ratio)
# Chain of Estrogen receptor beta (Homo sapiens) (Q92731 whole entry, looked up): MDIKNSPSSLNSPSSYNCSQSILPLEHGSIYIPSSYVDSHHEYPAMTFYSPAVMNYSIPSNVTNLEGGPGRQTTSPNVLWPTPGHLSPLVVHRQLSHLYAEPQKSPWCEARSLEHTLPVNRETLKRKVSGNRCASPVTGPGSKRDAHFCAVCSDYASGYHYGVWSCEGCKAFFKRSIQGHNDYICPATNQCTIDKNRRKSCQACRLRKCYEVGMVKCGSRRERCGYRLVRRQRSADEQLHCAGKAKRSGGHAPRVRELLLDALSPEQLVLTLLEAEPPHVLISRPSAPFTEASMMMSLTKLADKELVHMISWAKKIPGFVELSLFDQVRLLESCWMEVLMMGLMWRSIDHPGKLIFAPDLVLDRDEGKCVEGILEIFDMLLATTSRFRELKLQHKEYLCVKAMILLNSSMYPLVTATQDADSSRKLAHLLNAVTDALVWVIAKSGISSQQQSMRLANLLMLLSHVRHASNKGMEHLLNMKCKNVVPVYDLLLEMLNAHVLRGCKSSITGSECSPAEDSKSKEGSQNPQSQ
# Summary of the method: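 Screening used GripTite ER-beta-UAS-bla cells held in 2% charcoal-stripped FBS medium. After overnight (16 hr) compound incubation at 37C, beta-lactamase activity was detected with a FRET substrate by fluorescence.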
# [3] = target: Estrogen receptor beta (Homo sapiens) (UniProt Q92731); test: qHTS assay to identify small molecule antagonists of the estrogen receptor beta (ER-beta) signaling pathway (AID 1259378; active = well fitted inhibition curve with a large enough effect in the signal ratio in the repeat runs, not every such curve was filed as active; the % refers to the signal ratio)
# Summary of the method: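 ER-beta-UAS-bla HEK293T (GripTite) cells in 2% charcoal-stripped FBS medium were preincubated 6 hr at 37C, dosed with compound, then stimulated with 1 nM E2 (final) for 16 hr; beta-lactamase reporter read by B/G FRET fluorescence after 2 hr substrate loading.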
# [4] = qHTS assay to identify small molecule agonists of the androgen receptor (AR) signaling pathway in the presence of an antagonist - cell viability counter screen (AID 1259379);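 also: MDA-kb2 human breast cancer cells carrying an MMTV luciferase reporter; series mostly up to about 92 µM; nearly all actives have a fitted effect of over 25% in size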
# Summary of the method: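 Counter screen for cell viability run in parallel with the AR agonist-mode luciferase assay. MDA-kb2 cells were co-treated with nilutamide (3.0uM final) and compounds, then incubated 16 hr at 37C, and CellTiter-Fluor fluorescence was measured.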
# [5] = qHTS assay to identify small molecule agonists of the estrogen receptor beta (ER-beta) signaling pathway - cell viability counter screen (AID 1259380); also: nearly all actives have a fitted effect of over 30% in size
# Summary of the method: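 In this qHTS counter screen, HEK293T cells carrying an ER-beta/UAS beta-lactamase reporter, grown in 2% charcoal-stripped FBS, received compound for 16 hr; ATP-based CellTiter-Glo luminescence was then read after 30 min at room temperature.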
# [6] = qHTS assay to identify small molecule antagonists of the estrogen receptor beta (ER-beta) signaling pathway - cell viability counter screen (AID 1259382); also: series mostly up to about 92 µM; nearly all actives have a fitted effect of over 55% in size
# Summary of the method: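 HEK293T ER-beta-UAS-bla, 2% charcoal-stripped FBS; compounds + 1nM E2 16 hr 37C; CellTiter-Glo luminescence, 30 min RT.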
# [7] = target: Estrogen receptor (Homo sapiens) (UniProt P03372); test: qHTS assay to identify small molecule agonists of the estrogen receptor alpha (ER-alpha) signaling pathway in the presence of an antagonist (AID 1259383; calls by dose curve; also: top concentration of the series differs between compounds; nearly all actives have a fitted effect of over 15% in size)
# Chain of Estrogen receptor (Homo sapiens) (P03372 whole entry, looked up): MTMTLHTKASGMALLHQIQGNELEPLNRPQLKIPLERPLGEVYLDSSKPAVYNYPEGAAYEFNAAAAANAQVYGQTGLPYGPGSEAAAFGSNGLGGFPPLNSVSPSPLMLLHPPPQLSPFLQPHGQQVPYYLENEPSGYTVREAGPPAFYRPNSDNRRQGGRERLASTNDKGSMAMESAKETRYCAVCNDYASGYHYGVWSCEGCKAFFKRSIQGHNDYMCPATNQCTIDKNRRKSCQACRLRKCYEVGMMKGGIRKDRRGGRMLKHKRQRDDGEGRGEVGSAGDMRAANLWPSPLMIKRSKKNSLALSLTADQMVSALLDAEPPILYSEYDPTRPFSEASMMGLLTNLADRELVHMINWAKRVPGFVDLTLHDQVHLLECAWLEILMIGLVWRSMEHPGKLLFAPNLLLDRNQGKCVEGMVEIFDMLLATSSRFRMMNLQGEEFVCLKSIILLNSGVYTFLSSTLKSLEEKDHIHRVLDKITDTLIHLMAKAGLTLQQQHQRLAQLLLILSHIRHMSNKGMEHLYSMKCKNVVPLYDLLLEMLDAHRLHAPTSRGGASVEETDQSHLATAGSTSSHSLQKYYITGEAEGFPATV
# Summary of the method: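 ER-alpha agonism measured under antagonist challenge: 10.0nM ICI-182,780 (final) plus compound, 15 concentrations, 22hr, VM7Luc4E2 ERE-luciferase cells. Read by luminescence.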
# [8] = qHTS assay to identify small molecule agonists or antagonists of the thyroid stimulating hormone receptor (TSHR) signaling pathway - wild type cell line counter screen (AID 1259384; calls by dose curve)
# Summary of the method: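 Wild-type HEK293 cells were plated 18 h at 37 C/5% CO2, pin-dosed with compound plus Ro20-1724 medium, held 30 min at room temperature, then given cAMP-d2 and anti-cAMP-cryptate; fluorescence was read after 1 h. Fifteen concentrations, triplicate.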
# [9] = qHTS assay to identify small molecule agonists of the estrogen receptor alpha (ER-alpha) signaling pathway in the presence of an antagonist - cell viability counter screen (AID 1259386);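 also: series mostly up to about 92 µM; cells exposed to compounds for 22 h at 37 °C before the viability read; nearly all actives have a fitted effect of over 30% in size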
# Summary of the method: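 Steps: 5-day stripped-FBS culture; seed and incubate 24hr; add ICI-182,780 (10.0nM final); pin 15-point compound titration; incubate 22hr at 37C; add CellTiter-Fluor at 21hr; read fluorescence.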
# [10] = target: Progesterone receptor (Homo sapiens) (UniProt P06401); test: qHTS assay to identify small molecule agonists of the progesterone receptor (PR) signaling pathway (AID 1346784; calls by dose curve; also: nearly all actives have a fitted effect of over 30% in size; also: potency is read from the fitted curve at half-maximal effect)
# Chain of Progesterone receptor (Homo sapiens) (P06401 whole entry, looked up): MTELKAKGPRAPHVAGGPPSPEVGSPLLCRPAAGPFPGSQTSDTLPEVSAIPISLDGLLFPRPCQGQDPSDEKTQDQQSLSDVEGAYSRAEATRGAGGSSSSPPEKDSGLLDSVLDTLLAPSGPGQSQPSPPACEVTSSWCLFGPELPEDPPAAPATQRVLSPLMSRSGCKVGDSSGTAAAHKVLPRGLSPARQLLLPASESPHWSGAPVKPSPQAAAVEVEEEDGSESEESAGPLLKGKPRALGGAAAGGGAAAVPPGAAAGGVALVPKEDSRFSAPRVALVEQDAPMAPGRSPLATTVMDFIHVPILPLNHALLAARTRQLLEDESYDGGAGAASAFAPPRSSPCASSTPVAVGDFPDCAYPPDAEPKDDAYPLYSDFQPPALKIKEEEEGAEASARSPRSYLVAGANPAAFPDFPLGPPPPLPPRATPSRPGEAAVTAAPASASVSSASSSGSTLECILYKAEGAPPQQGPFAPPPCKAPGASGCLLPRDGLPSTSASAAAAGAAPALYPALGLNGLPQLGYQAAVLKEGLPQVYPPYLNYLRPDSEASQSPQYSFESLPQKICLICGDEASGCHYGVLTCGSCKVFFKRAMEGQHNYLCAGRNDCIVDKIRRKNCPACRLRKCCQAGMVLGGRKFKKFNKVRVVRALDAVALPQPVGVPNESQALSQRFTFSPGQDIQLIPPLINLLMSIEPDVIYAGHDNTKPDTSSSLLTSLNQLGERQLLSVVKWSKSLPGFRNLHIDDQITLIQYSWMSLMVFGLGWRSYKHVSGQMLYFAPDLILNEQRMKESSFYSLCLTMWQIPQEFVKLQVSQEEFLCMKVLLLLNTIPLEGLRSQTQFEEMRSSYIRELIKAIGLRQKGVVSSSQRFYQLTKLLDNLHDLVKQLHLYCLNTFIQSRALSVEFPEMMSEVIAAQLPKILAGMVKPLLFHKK
# Summary of the method: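 Seed PR-UAS-bla HEK 293T cells (2% charcoal-stripped FBS), incubate 6 hr at 37C; add compounds in DMSO, 16 hr at 37C; add LiveBLAzer B/G substrate, 2 hr RT; read fluorescence intensity.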
# [11] = target: Progesterone receptor (Homo sapiens) (UniProt P06401); test: qHTS assay to identify small molecule antagonists of the progesterone receptor (PR) signaling pathway (AID 1346795; active = well fitted inhibition curve with a large enough effect in the signal ratio in the repeat runs, not every such curve was filed as active; the % refers to the signal ratio)
# Summary of the method: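 Screening used a GripTite HEK293T line with PR-responsive UAS-beta-lactamase. Cells were challenged with compound in the presence of 1 nM R5020 final for 16 hr at 37C; B/G FRET substrate, 2 hr room temperature, fluorescence.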
# [12] = qHTS assay to identify small molecule antagonists of the progesterone receptor (PR) signaling pathway - cell viability counter screen (AID 1346798); also: series mostly up to about 92 µM; nearly all actives have a fitted effect of over 50% in size
# Summary of the method: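 Measures cytotoxicity in parallel with the PR antagonist reporter read: HEK293T PR-UAS-bla cells get compound and R5020 for 16 hr, and remaining viable cells are quantified by CellTiter-Glo luminescence.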
# [13] = qHTS assay to identify small molecule antagonists of the TGF-beta/Smad signaling pathway - cell viability counter screen (AID 1346824); also: nearly all actives have a fitted effect of over 50% in size
# Summary of the method: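 SBE-bla HEK 293T cells were plated overnight at 37 C, then given compounds in DMSO plus TGF-beta1 (added as 0.25 ng/mL solution) for 5 hr. After the bla read, CellTiter-Glo was added to the same wells and luminescence read after 30 min at room temperature.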
# [14] = qHTS assay to identify small molecule agonists of the TGF-beta/Smad signaling pathway - cell viability counter screen (AID 1346829); also: top concentration of the series differs between compounds; nearly all actives have a fitted effect of over 45% in size
# Summary of the method: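 Here the cytotoxicity of library compounds is measured in SBE-bla HEK 293T cells treated for 5 hr, using CellTiter-Glo added to wells already read for the beta-lactamase reporter.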
# [15] = qHTS assay to identify small molecule agonists of the TGF-beta/Smad signaling pathway (AID 1346859; active = well fitted activation curve with a large enough effect in the signal ratio in the repeat runs, not every such curve was filed as active; the % refers to the signal ratio; also: series mostly up to about 77 µM)
# Summary of the method: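 Beta-lactamase reporter activity downstream of Smad binding elements was measured in stably transfected HEK 293T cells; compounds were incubated for 5 hr, substrate for 2 hr at room temperature.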
# [16] = target: Thyrotropin-releasing hormone receptor (Homo sapiens) (UniProt P34981); test: qHTS assay to identify small molecule antagonists of the thyrotropin-releasing hormone receptor (TRHR) signaling pathway (AID 1346877; active = well fitted inhibition curve with a large enough effect in the repeat runs, not every such curve was filed as active; also: series mostly up to about 51 µM)
# Chain of Thyrotropin-releasing hormone receptor (Homo sapiens) (P34981 whole entry, looked up): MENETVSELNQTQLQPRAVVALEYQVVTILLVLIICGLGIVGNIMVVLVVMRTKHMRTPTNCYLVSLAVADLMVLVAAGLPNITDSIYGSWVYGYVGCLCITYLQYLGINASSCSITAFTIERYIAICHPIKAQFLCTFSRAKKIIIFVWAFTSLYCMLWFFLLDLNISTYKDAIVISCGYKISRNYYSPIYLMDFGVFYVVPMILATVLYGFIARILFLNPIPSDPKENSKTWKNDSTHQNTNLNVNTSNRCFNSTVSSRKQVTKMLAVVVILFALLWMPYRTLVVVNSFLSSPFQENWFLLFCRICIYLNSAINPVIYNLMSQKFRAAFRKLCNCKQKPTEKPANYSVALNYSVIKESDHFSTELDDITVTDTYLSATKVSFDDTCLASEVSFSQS
# Summary of the method: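 Human TRHR in HEK293 cells; inhibition of the intracellular calcium rise triggered by 1 nM TRH was followed by fluorescence over 3 min. Compounds were run at 15 concentrations, three replicates each.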
# [17] = target: Androgen receptor (Homo sapiens) (UniProt P10275); test: qHTS assay to identify small molecule agonists of the androgen receptor (AR) signaling pathway in the presence of an antagonist (AID 1259381; calls by dose curve; also: nearly all actives have a fitted effect of over 15% in size)
# Chain of Androgen receptor (Homo sapiens) (P10275 whole entry, looked up): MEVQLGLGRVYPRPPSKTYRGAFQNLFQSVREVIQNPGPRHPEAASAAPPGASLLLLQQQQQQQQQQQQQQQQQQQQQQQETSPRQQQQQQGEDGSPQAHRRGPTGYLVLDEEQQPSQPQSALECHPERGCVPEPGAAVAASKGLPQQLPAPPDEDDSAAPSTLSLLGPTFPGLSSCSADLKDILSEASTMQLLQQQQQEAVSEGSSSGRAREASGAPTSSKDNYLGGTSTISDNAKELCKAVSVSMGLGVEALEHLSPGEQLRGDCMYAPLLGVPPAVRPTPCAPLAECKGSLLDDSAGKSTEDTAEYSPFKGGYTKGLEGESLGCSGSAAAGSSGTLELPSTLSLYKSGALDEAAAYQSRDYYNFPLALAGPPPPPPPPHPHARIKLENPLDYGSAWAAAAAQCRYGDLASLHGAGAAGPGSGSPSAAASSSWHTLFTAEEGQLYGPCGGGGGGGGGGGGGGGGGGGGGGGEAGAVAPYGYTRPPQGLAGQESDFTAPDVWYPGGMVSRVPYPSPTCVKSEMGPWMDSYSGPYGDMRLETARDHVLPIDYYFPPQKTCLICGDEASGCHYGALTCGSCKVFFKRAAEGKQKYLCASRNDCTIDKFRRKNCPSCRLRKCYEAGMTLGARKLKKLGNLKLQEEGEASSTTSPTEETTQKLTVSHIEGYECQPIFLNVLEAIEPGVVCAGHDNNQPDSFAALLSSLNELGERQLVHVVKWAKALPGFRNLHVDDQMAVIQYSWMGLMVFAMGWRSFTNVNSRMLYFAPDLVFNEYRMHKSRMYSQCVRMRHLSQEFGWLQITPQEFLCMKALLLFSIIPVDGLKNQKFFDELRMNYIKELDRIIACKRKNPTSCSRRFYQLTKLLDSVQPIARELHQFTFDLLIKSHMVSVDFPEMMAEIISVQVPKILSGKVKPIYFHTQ
# Summary of the method: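 AR antagonist background: nilutamide 3.0uM final. Cell line: MDA-kb2, MMTV-driven luciferase, responsive to both AR and GR. Exposure 16hr, 37C, no CO2; ONE-Glo luminescence.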
# [18] = target: Thyrotropin receptor (Homo sapiens) (UniProt P16473); test: qHTS assay to identify small molecule antagonists of the thyroid stimulating hormone receptor (TSHR) signaling pathway (AID 1259385; calls by dose curve; also: nearly all actives have a fitted effect of over 20% in size)
# Chain of Thyrotropin receptor (Homo sapiens) (P16473 whole entry, looked up): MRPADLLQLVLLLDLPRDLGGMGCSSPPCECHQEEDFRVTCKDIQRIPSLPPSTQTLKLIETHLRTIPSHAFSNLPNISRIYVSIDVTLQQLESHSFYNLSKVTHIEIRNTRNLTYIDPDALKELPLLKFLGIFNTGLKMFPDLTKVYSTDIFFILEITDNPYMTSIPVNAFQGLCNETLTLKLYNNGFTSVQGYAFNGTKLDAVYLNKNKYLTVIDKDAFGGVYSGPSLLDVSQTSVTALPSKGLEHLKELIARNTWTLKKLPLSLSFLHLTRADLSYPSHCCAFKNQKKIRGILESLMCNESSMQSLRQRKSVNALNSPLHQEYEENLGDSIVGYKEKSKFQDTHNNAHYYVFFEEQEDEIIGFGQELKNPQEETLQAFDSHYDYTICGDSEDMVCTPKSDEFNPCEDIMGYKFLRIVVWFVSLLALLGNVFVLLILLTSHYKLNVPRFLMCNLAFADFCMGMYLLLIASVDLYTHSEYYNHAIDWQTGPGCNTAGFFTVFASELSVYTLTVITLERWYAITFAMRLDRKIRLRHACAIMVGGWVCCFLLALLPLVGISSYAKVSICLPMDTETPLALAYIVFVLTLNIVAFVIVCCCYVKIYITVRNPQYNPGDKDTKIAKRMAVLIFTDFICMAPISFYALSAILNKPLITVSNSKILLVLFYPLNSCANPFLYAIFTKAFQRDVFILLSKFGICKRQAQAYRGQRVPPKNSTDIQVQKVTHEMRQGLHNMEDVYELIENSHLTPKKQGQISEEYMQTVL
# Summary of the method: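 TSHR-HEK293 cells were plated and held 18 h at 37C/5% CO2, then given compound plus Ro20-1724 and stimulated with TSH at 1.5 ng/mL final. After 30 min at room temperature, cAMP was detected with cAMP-d2/anti-cAMP-cryptate (1 h) by fluorescence.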
# [19] = qHTS assay to identify small molecule agonists of the progesterone receptor (PR) signaling pathway - cell viability counter screen (AID 1346799; calls by dose curve; also: nearly all actives have a fitted effect of over 45% in size)
# Summary of the method: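 Using the same plates as the PR reporter screen, HEK293T PR-UAS-bla cells received compounds for 16 hr at 37C and were then lysed with CellTiter-Glo; luminescence was read 30 min later at room temperature.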
# [20] = qHTS assay to identify small molecule antagonists of the sonic hedgehog signaling (Shh) pathway (AID 1259369; calls by dose curve; also: nearly all actives have a fitted effect of over 45% in size)
# Summary of the method: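 Gli1 transcriptional reporter (firefly Luc) in NIH/3T3 background, conditioned-medium activated. 24hr exposure, luminescence endpoint.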
Structure (SMILES),outcome [1],outcome [2],outcome [3],Potency [4],Potency [5],Potency [6],Potency [7],outcome [8],Potency [9],Potency [10],Potency [11],Potency [12],Potency [13],outcome [14],outcome [15],outcome [16],Potency [17],Potency [18],Potency [19],Potency [20]
CC(C(=O)O)c1ccc(CC2CCCC2=O)cc1 (stereo not drawn),inactive,inactive,inactive,inactive,inactive,inactive,inactive,inactive,inactive,inactive,inactive,inactive,inactive,inactive,inactive,inactive,,,,
C=C(C)C(=O)OCCCCCCCC(C)C,inactive,inactive,inactive,inactive,inactive,inactive,inactive,inactive,inactive,inactive,,inactive,inactive,inactive,inactive,inactive,inactive,inactive,inactive,
CC(=O)CC(C)C,inactive,inactive,inactive,inactive,inactive,inactive,,inactive,inactive,inactive,inactive,inactive,inactive,,inactive,,inactive,inactive,inactive,
CO[Si](CCCOCC1CO1)(OC)OC (stereo not drawn),inactive,,,,inactive,inactive,inactive,,inactive,inactive,inactive,inactive,inactive,inactive,inactive,inactive,,,inactive,inactive
CCN(Cc1ccncc1)C(=O)C(CO)c1ccccc1 (stereo not drawn),inactive,inactive,inactive,inactive,,inactive,,inactive,,inactive,inactive,inactive,inactive,inactive,inactive,inactive,,inactive,,
CCCC(=O)O[C@]1(C(=O)CO)CC[C@H]2[C@@H]3CCC4=CC(=O)CC[C@]4(C)[C@H]3[C@@H](O)C[C@@]21C,inactive,,,,inactive,inactive,,inactive,inactive,0.841 µM (active),inactive,inactive,inactive,inactive,inactive,inactive,,inactive,,inactive
Cc1nc2c([nH]1)c(=O)n(C)c(=O)n2Cc1ccco1,inactive,inactive,inactive,inactive,inactive,inactive,inactive,,inactive,inactive,inactive,inactive,inactive,inactive,inactive,inactive,,,inactive,
